GLP-1R agonist = GLP-1 receptor (human) agonism | HEK293 GLP-1R CRE-luciferase, luminescence, 4-6 h; cells express a hypersensitive GLP-1R form | Potency, µM (highest dose often 45.6 µM), most hits filed as activators | hit rate 0.007% among 380,000
Target sequence (P43220 whole entry, looked up): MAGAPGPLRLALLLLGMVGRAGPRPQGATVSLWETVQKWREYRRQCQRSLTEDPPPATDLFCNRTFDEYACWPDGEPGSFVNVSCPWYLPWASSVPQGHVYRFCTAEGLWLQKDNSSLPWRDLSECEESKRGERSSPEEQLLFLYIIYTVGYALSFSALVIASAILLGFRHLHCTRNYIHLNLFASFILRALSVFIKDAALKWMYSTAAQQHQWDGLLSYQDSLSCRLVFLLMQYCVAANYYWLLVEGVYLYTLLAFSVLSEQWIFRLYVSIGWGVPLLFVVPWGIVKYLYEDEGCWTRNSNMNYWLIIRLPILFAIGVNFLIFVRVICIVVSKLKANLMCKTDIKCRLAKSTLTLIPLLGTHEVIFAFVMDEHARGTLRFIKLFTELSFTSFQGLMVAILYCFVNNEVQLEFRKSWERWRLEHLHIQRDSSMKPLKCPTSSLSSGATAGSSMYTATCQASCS
GLP-1R inv ag = GLP-1 receptor (human) inverse agonism; Potency, µM (series often up to 38.3 µM), most hits filed as inhibitors; hit rate 1.6% among 410,000; HEK293 GLP-1R CRE-luciferase, luminescence, 24 h; GLP-1R form is constitutively active; AID 624417; note: nearly all actives have a fitted effect of over 55% in size
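Cells are plated, allowed 12 hours at 37 deg C, then treated with compounds for 24 hr before luciferase detection reagent is added and luminescence is read after 12 min at room temperature. The HEK293 line carries constitutively active GLP-1R with a cAMP-responsive reporter.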
ATXN2 expr inh = inhibitors of ATXN2 expression; Potency, µM (top dose mostly 57 µM), hits mostly inhibitors; HEK-293 ATXN2-luciferase reporter, luminescence, 24 h; hit rate 0.72% among 360,000; AID 1745845; note: nearly all actives have a fitted effect of over 55% in size
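qHTS (up to 57 uM final) was run with 24 h compound exposure of reporter cells at 37 °C. Each well was multiplexed: SteadyGlo luminescence measured ATXN2-luciferase expression after a fluorogenic Gly-Phe-AFC viability readout (25 uM final).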
ATXN viability = reduces viability in counter-screen for ATXN expression inhibitors; S2 cells (HEK-293 line with an ATXN2-luciferase reporter) viability, CellTiter-Fluor protease fluorescence, 24 h; Potency, µM (titrated, usually from 56.7 µM), usual class: cytotoxic; hit rate 0.49% among 400,000; AID 651635; note: nearly all actives have a fitted effect of over 40% in size
HepG2 viability = HepG2 cytotoxicity, counter-screen for TGF-b inhibitors; Potency, µM (top dose mostly 46.1 µM), actives largely listed as cytotoxic; AID 588856; hit rate 0.76% among 410,000; HepG2 CAGA-GFP viability, ATP luminescence, 18 h
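CellTiter-Glo luminescence gave cytotoxicity after 18 hours at 37 degrees C. The cells were HepG2 CAGA-GFP in 1% FBS DMEM, stimulated with 500 pg/mL TGF-beta after compound addition. %Activity was normalised to no-cell wells (complete cell-killing) and DMSO (no toxicity), and curves were fitted and classified.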
TGFb SMAD3 inh = inhibitors of TGF-b signaling; AID 588855; hit rate 1.2% among 410,000; Potency, µM (highest dose often 46.1 µM), hits mostly inhibitors; HepG2 CAGA-GFP TGF-b/SMAD3 reporter, GFP fluorescence, 18 h; TGF-beta stimulated, 500 pg/mL final; note: nearly all actives have a fitted effect of over 65% in size
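HEPG2 CAGA-GFP, 1000 cells/well; 2 h settle, 37 C; cpd via pin tool; TGF-b 500 pg/mL final; 18 h, 37 C; GFP imaging ex488/em500-530; %Activity normalised to -TGF-b and +DMSO controls; CRC fit, curve class.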
Hits are given with their value; . = inactive; ? = inconclusive; / = no result shown; ! = not active in a repeat. The list is not random: actives were taken first. Their share in the collection is about 3.7%. Calls come from the whole dose curve; as a rule, active = well fitted curve in the direction sought with a large enough effect; inconclusive = small, poorly fitted or top-dose-only effect, or another doubt; inactive = no such curve, though single readings can be large; an effect the other way counts as inactive or inconclusive.

SMILES	GLP-1R agonist	GLP-1R inv ag	ATXN2 expr inh	ATXN viability	HepG2 viability	TGFb SMAD3 inh
O=S(=O)(c1ccc(SCc2ccc(Br)cc2)nc1)N1CCCCC1	.	.	.	.	.	.
COc1cc(C)ccc1OCc1cc(C(=O)NC2CCOCC2)no1	.	.	/	.	.	.
CN1CCN(C2=C(Cl)C(=O)C(c3cnc(N4CCCCC4)s3)=C(Cl)C2=O)CC1	.	.	?	25µM	.	?
Cc1ccc(S(=O)(=O)N2CCC(c3nnc(-c4cccc(C)c4)o3)CC2)cc1	/	?	5.6µM	7.9µM	.	?
CC(NC(=O)c1ccco1)C12CC3CC(CC(C3)C1)C2 (stereo not given)	.	10µM	.	.	.	.
C[C@@H]1[C@H](O)[C@@H](C)C=CC=CC=CC=CC=CC=CC=C[C@H](O[C@@H]2O[C@H](C)[C@H](O)[C@H](N)[C@@H]2O)C[C@@H]2O[C@](O)(C[C@@H](O)C[C@@H](O)[C@H](O)CC[C@@H](O)C[C@@H](O)CC(=O)O[C@H]1C)C[C@H](O)[C@@H]2C(=O)O	/	/	.	/	/	/
Cc1cccc2sc(N(Cc3cccnc3)C(=O)CCS(=O)(=O)c3ccccc3)nc12	/	.	/	/	20µM	11µM
CN1CCN(C2Cc3ccccc3Sc3cc(C(F)(F)F)ccc32)CC1 (stereo not given)	.	?	?	/	20µM	?
COC(=O)CSc1nnc(-c2sc3ccccc3c2Cl)o1	.	.	22.4µM	.	.	.
Clc1ccc(CSC2=NCCCN2)cc1Cl	.	8.9µM	.	.	.	.
Cc1ccc2c(c1)CN(CCNC(=O)c1cc3ccccc3oc1=O)CC(C)O2 (stereo not given)	/	/	/	.	/	/
Cc1ccc(C(=O)[C@H](C)CN2CCCCC2)cc1	.	/	/	/	/	/
Cc1ccc2cc3cc(C(=O)N(C)c4ccccc4C)oc3nc2c1	/	?	/	/	.	/
O=C(Nc1ccccc1Sc1ccccc1)c1cnn2c1NC(=C1CC1)C=C2C(F)F	/	/	/	/	.	.
CN1C(=O)C(C)(C)c2cc(S(=O)(=O)NCc3ccc(C(=O)Nc4ccc(Cl)cc4)cc3)ccc21	/	?	/	/	.	3.98µM
C#CC[N+](C)(C)CCCCCCCCCC	.	?	?	.	.	?
Cc1occc1C(=O)N/N=C/c1ccc(-c2ccccc2)cc1	.	?	.	.	11µM	.
Cc1ccc(NC(=O)c2oc3ccccc3c2NC(=O)C2CCCCC2)cc1	.	?	.	.	.	.
Cn1nnnc1Sc1ncnc2scc(-c3cccs3)c12	.	/	8.9µM	.	.	?
COc1cc2c(cc1OC)C(c1ccc(-c3ccc(Cl)c(Cl)c3)o1)=NCC2	?	.	?	.	11.2µM!	11.2µM
CN(C)c1ccc(/C=N/Nc2nc3ccccc3o2)cc1	.	3.5µM	?	.	.	.
CCCC[C@@H]1CCCO[C@@](C(=O)NCc2ccccc2)(C(F)(F)F)C1	/	/	/	/	.	.
Clc1ccc(CSc2ncnc3c2ncn3C2CCCCO2)cc1 (stereo not given)	.	11µM	.	.	.	.
CC(C)(C)NC(=O)NC(=O)C[n+]1ccc(Cc2ccc([N+](=O)[O-])cc2)cc1	.	?	.	.	3.2µM	.
CC(=O)c1sc(NC(=O)CCCc2nc3ccccc3c(=O)[nH]2)nc1-c1ccccc1	.	.	/	.	11µM	20µM
SMILES	GLP-1R agonist	GLP-1R inv ag	ATXN2 expr inh	ATXN viability	HepG2 viability	TGFb SMAD3 inh
Cc1ccc(-c2csc(-c3c[nH]c4ccccc34)n2)c(C)c1	.	10µM	.	.	20µM	?
CCOC(=O)N1CCN(Cc2ccccc2Cl)CC1	.	.	.	.	.	.
COc1ccc(CNC(=O)CCc2c(C)nc3nc(CNC(=O)OC(C)(C)C)nn3c2C)cc1	/	.	.	.	.	.
COc1ccc(CN2C[C@H]3CON(C)[C@H]3C[C@H]2c2ccc(-c3ccccc3)cc2)cc1	.	?	.	.	.	11µM
Cn1c(CC(=O)Nc2ccccc2F)nnc1SCC(=O)Nc1ccccc1Br	.	.	.	.	11µM	.
COc1ccccc1NCc1cccn1-c1nnc(N2CCOCC2)s1	.	.	.	.	.	.
Cc1cc(OCC(=O)NC2CC(C)(C)NC(C)(C)C2)c(C)cc1Br	.	4.47µM	.	.	.	.
COc1ccc(CNc2cccc3[nH]c(C(F)(F)F)nc23)cc1	.	?	.	.	.	?
COc1ccc(C2/C=C\CN(C(=O)Nc3ccc(C(F)(F)F)cc3)CC(=O)N2Cc2ccc(F)cc2)cc1 (stereo not given)	.	11.2µM	.	?	.	?
CCCCC[C@H]1CN(Cc2ccccc2)C(=O)[C@@H]1CC(=O)NCc1ccccc1	.	10µM	?	?	14µM!	18µM
O=C(NCCC1=CCCCC1)C1CC(=O)N(C2CCCCC2)C1 (stereo not given)	.	.	.	.	.	2.8µM
Cc1ccc(C)c(N(C)C(=O)c2cn(C)c(=O)c3ccccc23)c1	/	6.3µM	.	.	.	.
Cc1cc(C(F)(F)F)cc(NNC(=O)NC(=O)c2c(F)cccc2Cl)n1	.	11µM	.	.	.	.
Cc1c(NC(=O)c2ccc(-c3ccccc3)cc2)cccc1C(=O)O	.	3.2µM	.	.	.	.
COc1ccc(/C=C/C(=O)NC(=S)NNC(=O)c2cnccn2)cc1	.	?	14µM	?	.	.
O=C(CCc1cn(Cc2ccccc2Cl)c2ccccc12)NC1CCCCC1	/	10µM	/	/	.	?
Cc1ccsc1CN(C)CC(=O)Nc1cccc(S(=O)(=O)N(C)c2ccccc2)c1	.	8.9µM	.	.	.	.
CCOC(=O)c1c(CC(C)C)csc1NC(=O)CCl	.	.	.	?	20µM	.
O=S(=O)(Cc1cc(Cl)nc(-c2ccccc2)n1)c1ccccc1	.	.	32µM	?	.	?
COc1ccc(C2=C(C)C(=O)N(Cc3ccc(C(=O)NCc4cccc(C)c4)cc3)S2(=O)=O)cc1	/	?	.	.	.	.
O=C(C1CC1)N1CCc2cc(Br)cc(S(=O)(=O)N3CCN(c4cccc(C(F)(F)F)c4)CC3)c21	.	.	.	.	.	.
COC(=O)c1oc2ccc(Br)cc2c1NC(=O)CCN1CCOCC1	.	.	.	.	.	.
COc1ccccc1C(=O)OCC(=O)NC12CC3CC(CC(C3)C1)C2	.	10µM	.	.	.	.
COc1ccc(OC)c2nc3c(C(=O)NCCN(C)C)cccc3nc12	.	?	?	?	.	?
Cn1c(=O)c2nc(SCC(=O)Nc3ccc(Cl)c(Cl)c3)n(C)c2n(C)c1=O	/	.	/	/	.	.
CCN(C(=O)CSc1nc2ccccc2n1CC(=O)Nc1cccc(C#N)c1)c1ccccc1	/	?	.	?	.	?

From PubChem BioAssay
